Screening data (PubChem)
Compounds with a hit are over-represented: about 3.4% of the library has one in this group of screens.
NCF1 inh – blocks human p47phox regulatory protein of NADPH oxidases; P14598; p47phox/p22phox peptide binding, fluorescence polarization, 2 h; inhibition, % at 24.7 µM; 220,000 compounds, 0.53% hits; AID 1274;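 active = inhibition above about 30%, limit read from the data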;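 also: 0% = p47phox with labelled peptide and 100% = labelled peptide alone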
14-3-3 Bad PPI – disrupts binding of bovine 14-3-3 zeta to phospho-Bad peptide; TR-FRET 14-3-3zeta/Dy647-pBad peptide displacement, 1 h; inhibition, % at 21.7 µM; 220,000 compounds, 0.71% hits;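 active = inhibition above about 70%, limit read from the data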;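 also: 0% = full 14-3-3 plus peptide FRET controls and 100% = background without 14-3-3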
Target sequence (P63103 whole entry, looked up): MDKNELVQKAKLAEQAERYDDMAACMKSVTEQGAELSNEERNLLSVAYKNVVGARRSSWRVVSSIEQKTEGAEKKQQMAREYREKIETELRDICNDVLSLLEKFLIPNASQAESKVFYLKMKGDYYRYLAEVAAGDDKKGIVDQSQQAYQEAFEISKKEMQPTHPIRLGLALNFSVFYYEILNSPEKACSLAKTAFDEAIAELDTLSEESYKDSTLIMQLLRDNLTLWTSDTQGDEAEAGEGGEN
Mcl1-Bid inh – disrupts binding of human Mcl-1 to Bid peptide. Q07820. TR-FRET Mcl-1/Bid-Dy647 peptide binding, 1536-well. inhibition, % at 21.7 µM. 220,000 compounds, 0.97% hits;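 active = compounds that cut the binding signal by more than half at the single screening dose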;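 also: His-tagged Mcl-1 with europium anti-His antibody binding Bid BH3 peptide; 0% = Mcl-1 plus peptide wells and 100% = peptide-only wells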
Target sequence (Q07820 whole entry, looked up): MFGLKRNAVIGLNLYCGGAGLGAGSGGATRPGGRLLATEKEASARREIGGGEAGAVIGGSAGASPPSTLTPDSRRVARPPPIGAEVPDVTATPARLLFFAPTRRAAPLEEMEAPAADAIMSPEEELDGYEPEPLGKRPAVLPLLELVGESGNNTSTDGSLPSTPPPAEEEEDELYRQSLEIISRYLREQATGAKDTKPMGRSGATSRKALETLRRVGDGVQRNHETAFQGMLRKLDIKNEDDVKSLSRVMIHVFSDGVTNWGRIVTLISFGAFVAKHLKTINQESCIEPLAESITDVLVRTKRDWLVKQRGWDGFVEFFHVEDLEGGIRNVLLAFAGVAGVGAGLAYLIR
Calpain2 inh – calpain II (pig) inhibition; inhibition, % at 16 µM; purified calpain II, fluorogenic peptide substrate, 30 min; 220,000 compounds, 0.37% hits;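 active = inhibition above about 50%, limit read from the data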
Mcl-1 Bim block – human Bim-Mcl-1 interaction inhibition; Bead-based flow cytometry, Bim peptide-Mcl-1 binding; inhibition, % at 10 µM; 190,000 compounds, 0.1% hits; AID 1009; in the data active = inhibition above about 40%;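 also: 0% = no compound tracer wells and 100% = peptide blocker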
Mcl1 Noxa PPI – disrupts binding of human Mcl-1 to Noxa peptide. AID 1022. TR-FRET Mcl-1/Noxa peptide binding, 2 h. inhibition, % at 21.7 µM. Q07820. 220,000 compounds, 1.5% hits;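 active = compounds that cut the protein-peptide binding signal by more than 50% relative to plate controls in a single-dose test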;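 also: His-tagged Mcl-1 with rhodamine Noxa BH3 peptide and terbium anti-His antibody; 0% = Mcl-1 plus Noxa peptide wells and 100% = peptide-only wells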
Active calls of the source: *; ! = repeats disagree; [ ] = remark or other dose.

How did COc1ccc(NC(C)C(=O)Nc2ccc(C#N)cc2)cc1Cl (stereo unspecified) do in these assays?
NCF1 inh: 2; 14-3-3 Bad PPI: -1; Mcl1-Bid inh: 89*; Calpain2 inh: -144; Mcl-1 Bim block: 0; Mcl1 Noxa PPI: 92*

How did CCC(=S)/C=C1\Sc2ccc3ccccc3c2N1CCCS(=O)(=O)O do in these assays?
NCF1 inh: -25; Mcl1-Bid inh: -83; Calpain2 inh: -26; Mcl-1 Bim block: 0; Mcl1 Noxa PPI: 30

Results for Cc1ccccc1N1C(=O)C(Oc2ccc(Cl)cc2)C1CNC(C)(C)C (stereo unspecified) ?
NCF1 inh: -3; 14-3-3 Bad PPI: -16; Mcl1-Bid inh: -24; Calpain2 inh: 11; Mcl-1 Bim block: -5; Mcl1 Noxa PPI: 5

How did O=S(=O)(Cc1ccccc1)NCC1CCCN(Cc2ccc(F)c(F)c2)C1 (stereo unspecified) do in these assays?
NCF1 inh: -1; 14-3-3 Bad PPI: -1; Mcl1-Bid inh: -16; Calpain2 inh: 65*; Mcl-1 Bim block: -8; Mcl1 Noxa PPI: 8

What do the screens show for `Cn1c(CSc2nc3ccccc3s2)nnc1SCC(=O)NCc1cccnc1`?
NCF1 inh: 9; 14-3-3 Bad PPI: -11; Mcl1-Bid inh: 94*; Calpain2 inh: 33; Mcl-1 Bim block: 1; Mcl1 Noxa PPI: -16

How did CC1(C)Cc2c(C#N)c(OCC(=O)c3ccc(Cl)cc3)nc(-c3ccco3)c2CO1 do in these assays?
NCF1 inh: -15; 14-3-3 Bad PPI: -5; Mcl1-Bid inh: -18; Calpain2 inh: -93; Mcl-1 Bim block: -1; Mcl1 Noxa PPI: 1

Results for Cc1ccc(/C=N/n2cc(-c3ccccc3)[nH]c2=S)s1 ?
NCF1 inh: -12; 14-3-3 Bad PPI: -11; Mcl1-Bid inh: -47; Calpain2 inh: 15; Mcl-1 Bim block: -8; Mcl1 Noxa PPI: 54*

Results for Nc1ncncc1-c1ccc([N+](=O)[O-])cc1 ?
NCF1 inh: -7; 14-3-3 Bad PPI: -7; Mcl1-Bid inh: -9; Calpain2 inh: -3; Mcl-1 Bim block: 0; Mcl1 Noxa PPI: 3

How did O=C(CN1C(=O)S/C(=C\c2ccccc2)C1=O)NNC(=O)c1ccccc1O do in these assays?
NCF1 inh: 14; 14-3-3 Bad PPI: 8; Mcl1-Bid inh: 6; Calpain2 inh: -4; Mcl-1 Bim block: -5; Mcl1 Noxa PPI: 14

Results for O=C(NC(=O)c1ccc(C(F)(F)F)cc1)Nc1ccc(-c2cnco2)cc1 ?
NCF1 inh: -3; 14-3-3 Bad PPI: 16; Mcl1-Bid inh: 6; Calpain2 inh: -21; Mcl1 Noxa PPI: -27

Results for O=C(COc1cccc2c1CCN(Cc1ccccc1)C2=O)NCc1ccco1 ?
NCF1 inh: -16; 14-3-3 Bad PPI: 2; Mcl1-Bid inh: -27; Calpain2 inh: 8; Mcl-1 Bim block: -1; Mcl1 Noxa PPI: 3

How did CCCCNC(=O)c1ccc2c(c1)N(CC)C(=O)c1ccccc1S2(=O)=O do in these assays?
NCF1 inh: -9; 14-3-3 Bad PPI: 11; Mcl1-Bid inh: 12; Calpain2 inh: 10; Mcl-1 Bim block: 10; Mcl1 Noxa PPI: 2

Results for Nc1c(S(=O)(=O)c2cccs2)c2nc3ccccc3nc2n1/N=C/c1cccc(O)c1 ?
NCF1 inh: -48; 14-3-3 Bad PPI: -5; Mcl1-Bid inh: 6; Calpain2 inh: -161; Mcl-1 Bim block: 20; Mcl1 Noxa PPI: 73*

What do the screens show for `CC1(OC(=O)c2ccc(Cl)nc2)C(=O)C=C2C=C3CCCN3C=C2C1=O` (stereo unspecified)?
NCF1 inh: 22; 14-3-3 Bad PPI: 4; Mcl1-Bid inh: -106; Calpain2 inh: -9; Mcl1 Noxa PPI: 59*

How did COc1ccc(CN2C(=O)CN=C2Nc2cccc(C)c2C)cc1 do in these assays?
NCF1 inh: -14; 14-3-3 Bad PPI: 82*; Mcl1-Bid inh: -10; Calpain2 inh: 4; Mcl-1 Bim block: -1; Mcl1 Noxa PPI: 23

How did CCn1c(SCC(=O)n2c(C)c(C)c3ccccc32)nnc1-c1ccco1 do in these assays?
NCF1 inh: 23; 14-3-3 Bad PPI: 31; Mcl1-Bid inh: 54*; Calpain2 inh: 7; Mcl-1 Bim block: -6; Mcl1 Noxa PPI: -7

What do the screens show for `C/C(=N\NC(=O)c1cc(-c2ccncc2)nc2ccccc12)c1ccc(OC(F)F)cc1`?
NCF1 inh: -5; 14-3-3 Bad PPI: -1; Mcl1-Bid inh: 0; Calpain2 inh: -69; Mcl-1 Bim block: 1; Mcl1 Noxa PPI: 16

How did Oc1cc2c(cc1O)[C@@H](c1ccccc1)CNCC2 do in these assays?
NCF1 inh: 0; 14-3-3 Bad PPI: -7; Mcl1-Bid inh: -19; Calpain2 inh: -7; Mcl-1 Bim block: 7; Mcl1 Noxa PPI: 67*

What do the screens show for `CCOc1ccccc1CN(CCc1ccc2c(c1)OCO2)Cc1ccccn1`?
NCF1 inh: 0; 14-3-3 Bad PPI: 72*; Mcl1-Bid inh: 26; Calpain2 inh: 6; Mcl1 Noxa PPI: 4

Results for COc1ccc(N=C(N)SCc2ccccn2)cc1 ?
NCF1 inh: 7; 14-3-3 Bad PPI: 47; Mcl1-Bid inh: 67*; Calpain2 inh: -8; Mcl-1 Bim block: -2; Mcl1 Noxa PPI: 42

What do the screens show for `CCOC(=O)C(C(=O)OCC)c1cc(Br)c2noc3c2c1C(=O)c1ccccc1-3`?
NCF1 inh: 0; 14-3-3 Bad PPI: -10; Mcl1-Bid inh: -14; Calpain2 inh: -103; Mcl-1 Bim block: 42*; Mcl1 Noxa PPI: 57*

How did COc1cc2nc(SCc3ccc(Cl)cc3Cl)n(Cc3cccs3)c(=N)c2cc1OC do in these assays?
NCF1 inh: -50; 14-3-3 Bad PPI: -14; Mcl1-Bid inh: -37; Calpain2 inh: -184; Mcl-1 Bim block: 0; Mcl1 Noxa PPI: -47

Results for CSc1cccc(NC(=O)CCCOc2ccc(Cl)cc2Cl)c1 ?
NCF1 inh: -10; 14-3-3 Bad PPI: 4; Mcl1-Bid inh: 2; Calpain2 inh: 7; Mcl-1 Bim block: -5; Mcl1 Noxa PPI: -8

What do the screens show for `N/C(=N\OC(=O)COc1ccc2ccccc2c1)c1ccncc1`?
NCF1 inh: 0; 14-3-3 Bad PPI: -3; Mcl1-Bid inh: -13; Calpain2 inh: 25; Mcl-1 Bim block: 3; Mcl1 Noxa PPI: 1

How did COc1ccc(/C=C2\C(=O)NC(=S)N2C(=O)c2ccc(C)cc2)cc1 do in these assays?
NCF1 inh: -142; 14-3-3 Bad PPI: 79*[fluorescence artefact?]; Mcl1-Bid inh: 56*; Calpain2 inh: -76; Mcl-1 Bim block: -2; Mcl1 Noxa PPI: 77*

How did CCCCCNC(=O)c1ccc2c(=O)[nH]c3c(C(=O)NCC4CCCO4)sc(=S)n3c2c1 (stereo unspecified) do in these assays?
NCF1 inh: -41; 14-3-3 Bad PPI: 1; Mcl1-Bid inh: -39; Calpain2 inh: -10; Mcl-1 Bim block: 4; Mcl1 Noxa PPI: 52*

Results for Cn1c(SCC(=O)Nc2ccc3nc(SCC(=O)N4CCCC4)sc3c2)nnc1-c1ccc(N)cc1 ?
NCF1 inh: -6; 14-3-3 Bad PPI: -2; Mcl1-Bid inh: 24; Calpain2 inh: -153; Mcl-1 Bim block: 0; Mcl1 Noxa PPI: 100*
